# PubChem BioAssay (NCI)
# This is part of a sample that, as a whole, favours compounds with a hit. Of some 79,000 tested, about 15% had one in any assay. Values without a mark were called inactive. Calls of active or inactive are those of the source. No stated cut-off is given here; in the data, active means growth inhibition above about 70%; inactive means the rest.
# Assays:
# [1] = NCI Yeast Anticancer Drug Screen. Data for the rad52 strain (AID 147);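 further: 0% = growth of vehicle-treated control cultures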; settings: S. cerevisiae rad52 mutant growth inhibition, stronger effect = higher value
# Summary of the method: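 Yeast strain carrying a DNA damage repair alteration was exposed to test compounds. Growth inhibition was measured relative to vehicle-treated controls.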
# [2] = NCI Yeast Anticancer Drug Screen. Data for the wt1 strain (AID 149);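 further: 0% = growth of vehicle-treated wt1 cultures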; settings: S. cerevisiae wt1 strain (SPY 50644) growth inhibition, stronger effect = higher value
# Summary of the method: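 Each compound is tested on wt1 yeast and the loss of growth versus vehicle gives the inhibition value.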
# [3] = NCI Yeast Anticancer Drug Screen. Data for the rad50EPP+ strain (AID 151);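 further: 0% = growth of vehicle-treated control cultures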; settings: S. cerevisiae rad50 mutant strain, stronger effect = higher value
# Summary of the method: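 Yeast strain carrying rad50 alteration (rad50EPP+) exposed to compounds; growth inhibition measured relative to vehicle-treated controls.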
# [4] = NCI Yeast Anticancer Drug Screen. Data for the mgt1 strain (AID 153); settings: S. cerevisiae mgt1 mutant growth inhibition, stronger effect = higher value
# Summary of the method: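 Yeast mgt1 strain (DNA repair/cell-cycle alteration panel) exposed to compounds; growth inhibition measured relative to vehicle-treated controls.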
# [5] = NCI Yeast Anticancer Drug Screen. Data for the rad50 strain (AID 155);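 further: 0% = growth of vehicle-only cultures of the same strain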; settings: S. cerevisiae rad50 strain growth inhibition, stronger effect = higher value
# Summary of the method: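 Vehicle-treated cultures provide the reference for the growth inhibition reported for compound-exposed, repair-deficient yeast.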
# [6] = NCI Yeast Anticancer Drug Screen. Data for the mec2-1 strain (AID 157); settings: S. cerevisiae mec2-1 strain, stronger effect = higher value
# Summary of the method: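 mec2-1 yeast strain, carrying an alteration in DNA damage repair or cell cycle control, was exposed to compounds; growth inhibition was measured relative to vehicle-treated controls.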
# [7] = NCI Yeast Anticancer Drug Screen. Data for the rad14 strain (AID 159);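 further: 0% = growth of vehicle-treated control cultures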; settings: S. cerevisiae rad14 strain growth inhibition, stronger effect = higher value
# Summary of the method: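 Inhibition of growth is reported for a repair-deficient yeast mutant following compound treatment, calculated relative to cultures that received vehicle.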
# [8] = NCI Yeast Anticancer Drug Screen. Data for the sgs1 mgt1 strain (AID 161);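 further: 0% = growth of cultures given vehicle only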; settings: S. cerevisiae sgs1 mgt1 strain, stronger effect = higher value
# Summary of the method: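 Growth of a repair-deficient yeast mutant was monitored after compound treatment and expressed as inhibition relative to vehicle-treated cultures.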
# [9] = NCI Yeast Anticancer Drug Screen. Data for the CLN2oe strain (AID 163);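 further: 0% = growth of vehicle-only control cultures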; settings: S. cerevisiae CLN2oe strain, stronger effect = higher value
# Summary of the method: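 Yeast cells carrying a defined cell-cycle control alteration were exposed to test compounds. Growth inhibition was scored against vehicle-treated control cultures.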
# [10] = NCI Yeast Anticancer Drug Screen. Data for the cln2 rad14 strain (AID 165);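 further: 0% = growth equal to vehicle treated cultures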; settings: S. cerevisiae cln2 rad14 strain, stronger effect = higher value
# Summary of the method: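 Yeast carrying cln2 and rad14 alterations (cell cycle control and DNA damage repair) were exposed to compounds. Growth inhibition was measured against vehicle-treated controls.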
# [11] = NCI Yeast Anticancer Drug Screen. Data for the bub3 strain (AID 167); settings: S. cerevisiae bub3 mutant strain, stronger effect = higher value
# Summary of the method: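 Mutant yeast screening strain plus compound; vehicle-treated cultures serve as the 0% inhibition reference.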
# [12] = NCI Yeast Anticancer Drug Screen. Data for the wt2 strain (AID 169); settings: S. cerevisiae wt2 strain growth inhibition, stronger effect = higher value
# Summary of the method: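 Yeast cells were exposed to test compounds, and growth inhibition was measured relative to vehicle-treated controls.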
# [13] = NCI Yeast Anticancer Drug Screen. Data for the mlh1 strain (AID 171);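 further: 0% = growth of vehicle-treated control cultures of the same strain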; settings: S. cerevisiae mlh1 strain growth inhibition, stronger effect = higher value
# Summary of the method: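 Yeast carrying a defined genetic alteration in DNA damage repair or cell cycle control were exposed to test compounds. Growth inhibition was measured relative to vehicle-treated controls.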
# [14] = NCI Yeast Anticancer Drug Screen. Data for the sgs1 strain (AID 173);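 further: 0% = growth of vehicle-only control cultures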; settings: S. cerevisiae sgs1 mutant, stronger effect = higher value
# Summary of the method: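 Yeast mutant strains carrying defined defects in DNA damage repair or cell cycle control were exposed to test compounds. Growth inhibition was scored against vehicle-treated controls.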
# [15] = NCI Yeast Anticancer Drug Screen. Data for the mlh1 rad18 strain (AID 175); settings: S. cerevisiae mlh1 rad18 strain growth inhibition, stronger effect = higher value
# Summary of the method: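 Growth inhibition of the yeast strain was measured after compound exposure and expressed relative to vehicle-treated controls. The strain carries defined defects in DNA damage repair.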
# [16] = NCI Yeast Anticancer Drug Screen. Data for the rad18 strain (AID 177); settings: S. cerevisiae rad18 mutant growth inhibition, stronger effect = higher value
# Summary of the method: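 Yeast carrying a defined DNA damage repair alteration were exposed to compounds. Growth inhibition was expressed relative to vehicle-treated controls.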
# [17] = at 5.0 µM (retest, dose inferred, filed as 0.5)
# [18] = at 50.0 µM (retest, dose inferred, filed as 5.0)
structure (smiles),measurement,setting,value
Oc1ccc(C2(c3ccc(O)cc3)CCCC2)cc1,growth inhibition,[1]; at 1.2 µM,-31%
same,growth inhibition,[1]; at 3.7 µM,-23%
same,growth inhibition,[1]; at 11.0 µM,15%
same,growth inhibition,[1]; at 33.0 µM,98% (active)
same,growth inhibition,[1]; at 100.0 µM,98% (active)
same,growth inhibition,[2]; at 1.2 µM,-41%
same,growth inhibition,[2]; at 3.7 µM,-21%
same,growth inhibition,[2]; at 11.0 µM,10%
same,growth inhibition,[2]; at 33.0 µM,98% (active)
same,growth inhibition,[2]; at 100.0 µM,98% (active)
same,growth inhibition,[3]; at 1.2 µM,-40%
same,growth inhibition,[3]; at 3.7 µM,-50%
same,growth inhibition,[3]; at 11.0 µM,-44%
same,growth inhibition,[3]; at 33.0 µM,-50%
same,growth inhibition,[3]; at 100.0 µM,-4%
same,growth inhibition,[4]; at 1.2 µM,-23%
same,growth inhibition,[4]; at 3.7 µM,-6%
same,growth inhibition,[4]; at 11.0 µM,37%
same,growth inhibition,[4]; at 33.0 µM,97% (active)
same,growth inhibition,[4]; at 100.0 µM,98% (active)
same,growth inhibition,[5]; at 1.2 µM,3%
same,growth inhibition,[5]; at 3.7 µM,4%
same,growth inhibition,[5]; [17],16%
same,growth inhibition,[5]; at 11.0 µM,34%
same,growth inhibition,[5]; at 33.0 µM,98% (active)
same,growth inhibition,[5]; [18],99% (active)
same,growth inhibition,[5]; at 50.0 µM,90.5% (active)
same,growth inhibition,[5]; at 100.0 µM,98% (active)
same,growth inhibition,[6]; at 1.2 µM,-26%
same,growth inhibition,[6]; at 3.7 µM,-16%
same,growth inhibition,[6]; [17],8%
same,growth inhibition,[6]; at 11.0 µM,32%
same,growth inhibition,[6]; at 33.0 µM,98% (active)
same,growth inhibition,[6]; [18],99% (active)
same,growth inhibition,[6]; at 50.0 µM,93.2% (active)
same,growth inhibition,[6]; at 100.0 µM,98% (active)
same,growth inhibition,[7]; at 1.2 µM,1%
same,growth inhibition,[7]; at 3.7 µM,-16%
same,growth inhibition,[7]; at 11.0 µM,29%
same,growth inhibition,[7]; at 33.0 µM,98% (active)
same,growth inhibition,[7]; at 100.0 µM,98% (active)
same,growth inhibition,[8]; [17],9%
same,growth inhibition,[8]; [18],53%
same,growth inhibition,[8]; at 50.0 µM,92.1% (active)
same,growth inhibition,[9]; at 1.2 µM,-12%
same,growth inhibition,[9]; at 3.7 µM,16%
same,growth inhibition,[9]; at 11.0 µM,48%
same,growth inhibition,[9]; at 33.0 µM,99% (active)
same,growth inhibition,[9]; at 100.0 µM,98% (active)
same,growth inhibition,[10]; [17],44%
same,growth inhibition,[10]; [18],99% (active)
same,growth inhibition,[10]; at 50.0 µM,89.5% (active)
same,growth inhibition,[11]; at 1.2 µM,-24%
same,growth inhibition,[11]; at 3.7 µM,-22%
same,growth inhibition,[11]; [17],16%
same,growth inhibition,[11]; at 11.0 µM,27%
same,growth inhibition,[11]; at 33.0 µM,98% (active)
same,growth inhibition,[11]; [18],98% (active)
same,growth inhibition,[11]; at 50.0 µM,92.1% (active)
same,growth inhibition,[11]; at 100.0 µM,98% (active)
same,growth inhibition,[12]; at 1.2 µM,-54%
same,growth inhibition,[12]; at 3.7 µM,-30%
same,growth inhibition,[12]; at 11.0 µM,-18%
same,growth inhibition,[12]; at 33.0 µM,98% (active)
same,growth inhibition,[12]; at 100.0 µM,98% (active)
same,growth inhibition,[13]; at 1.2 µM,-33%
same,growth inhibition,[13]; at 3.7 µM,-26%
same,growth inhibition,[13]; at 11.0 µM,46%
same,growth inhibition,[13]; at 33.0 µM,98% (active)
same,growth inhibition,[13]; at 100.0 µM,98% (active)
same,growth inhibition,[14]; at 1.2 µM,-20%
same,growth inhibition,[14]; at 3.7 µM,-17%
same,growth inhibition,[14]; at 11.0 µM,11%
same,growth inhibition,[14]; at 33.0 µM,98% (active)
same,growth inhibition,[14]; at 100.0 µM,98% (active)
same,growth inhibition,[15]; [17],35%
same,growth inhibition,[15]; [18],99% (active)
same,growth inhibition,[15]; at 50.0 µM,90% (active)
same,growth inhibition,[16]; at 1.2 µM,-11%
same,growth inhibition,[16]; at 3.7 µM,7%
same,growth inhibition,[16]; at 11.0 µM,60%
same,growth inhibition,[16]; at 33.0 µM,98% (active)
same,growth inhibition,[16]; at 100.0 µM,98% (active)
Cc1cc(O)c(C(C)C)cc1SC#N,growth inhibition,[1]; at 1.2 µM,2%
same,growth inhibition,[1]; at 3.7 µM,-12%
same,growth inhibition,[1]; at 11.0 µM,62%
same,growth inhibition,[1]; at 33.0 µM,34%
same,growth inhibition,[1]; at 100.0 µM,98% (active)
same,growth inhibition,[2]; at 1.2 µM,-15%
same,growth inhibition,[2]; at 3.7 µM,1%
same,growth inhibition,[2]; at 11.0 µM,43%
same,growth inhibition,[2]; at 33.0 µM,36%
same,growth inhibition,[2]; at 100.0 µM,99% (active)
same,growth inhibition,[3]; at 1.2 µM,-12%
same,growth inhibition,[3]; at 3.7 µM,-5%
same,growth inhibition,[3]; at 11.0 µM,1%
same,growth inhibition,[3]; at 33.0 µM,10%
same,growth inhibition,[3]; at 100.0 µM,89% (active)
same,growth inhibition,[4]; at 1.2 µM,-3%
same,growth inhibition,[4]; at 3.7 µM,-13%
same,growth inhibition,[4]; at 11.0 µM,54%
same,growth inhibition,[4]; at 33.0 µM,40%
same,growth inhibition,[4]; at 100.0 µM,99% (active)
same,growth inhibition,[5]; at 1.2 µM,-24%
same,growth inhibition,[5]; at 3.7 µM,-15%
same,growth inhibition,[5]; [17],91% (active)
same,growth inhibition,[5]; at 11.0 µM,67%
same,growth inhibition,[5]; at 33.0 µM,19%
same,growth inhibition,[5]; [18],98% (active)
same,growth inhibition,[5]; at 50.0 µM,89.1% (active)
same,growth inhibition,[5]; at 100.0 µM,98% (active)
same,growth inhibition,[6]; at 1.2 µM,-26%
same,growth inhibition,[6]; at 3.7 µM,-25%
same,growth inhibition,[6]; [17],96% (active)
same,growth inhibition,[6]; at 11.0 µM,68%
same,growth inhibition,[6]; at 33.0 µM,24%
same,growth inhibition,[6]; [18],99% (active)
same,growth inhibition,[6]; at 50.0 µM,91.1% (active)
same,growth inhibition,[6]; at 100.0 µM,98% (active)
same,growth inhibition,[7]; at 1.2 µM,-4%
same,growth inhibition,[7]; at 3.7 µM,0%
same,growth inhibition,[7]; at 11.0 µM,55%
same,growth inhibition,[7]; at 33.0 µM,46%
same,growth inhibition,[7]; at 100.0 µM,99% (active)
same,growth inhibition,[8]; [17],-5%
same,growth inhibition,[8]; [18],97% (active)
same,growth inhibition,[8]; at 50.0 µM,91.9% (active)
same,growth inhibition,[9]; at 1.2 µM,12%
same,growth inhibition,[9]; at 3.7 µM,-17%
same,growth inhibition,[9]; at 11.0 µM,68%
same,growth inhibition,[9]; at 33.0 µM,54%
same,growth inhibition,[9]; at 100.0 µM,98% (active)
same,growth inhibition,[10]; [17],65%
same,growth inhibition,[10]; [18],98% (active)
same,growth inhibition,[10]; at 50.0 µM,90.3% (active)
same,growth inhibition,[11]; at 1.2 µM,3%
same,growth inhibition,[11]; at 3.7 µM,50%
same,growth inhibition,[11]; [17],72% (active)
same,growth inhibition,[11]; at 11.0 µM,91% (active)
same,growth inhibition,[11]; at 33.0 µM,34%
same,growth inhibition,[11]; [18],98% (active)
same,growth inhibition,[11]; at 50.0 µM,90.5% (active)
same,growth inhibition,[11]; at 100.0 µM,98% (active)
same,growth inhibition,[12]; at 1.2 µM,-11%
same,growth inhibition,[12]; at 3.7 µM,-24%
same,growth inhibition,[12]; at 11.0 µM,52%
same,growth inhibition,[12]; at 33.0 µM,36%
same,growth inhibition,[12]; at 100.0 µM,98% (active)
same,growth inhibition,[13]; at 1.2 µM,-19%
same,growth inhibition,[13]; at 3.7 µM,-5%
same,growth inhibition,[13]; at 11.0 µM,58%
same,growth inhibition,[13]; at 33.0 µM,33%
same,growth inhibition,[13]; at 100.0 µM,98% (active)
same,growth inhibition,[14]; at 1.2 µM,-30%
same,growth inhibition,[14]; at 3.7 µM,-24%
same,growth inhibition,[14]; at 11.0 µM,65%
same,growth inhibition,[14]; at 33.0 µM,28%
same,growth inhibition,[14]; at 100.0 µM,98% (active)
same,growth inhibition,[15]; [17],81% (active)
same,growth inhibition,[15]; [18],99% (active)
same,growth inhibition,[15]; at 50.0 µM,89% (active)
same,growth inhibition,[16]; at 1.2 µM,12%
same,growth inhibition,[16]; at 3.7 µM,2%
same,growth inhibition,[16]; at 11.0 µM,59%
same,growth inhibition,[16]; at 33.0 µM,40%
same,growth inhibition,[16]; at 100.0 µM,98% (active)
